Data from PubChem BioAssay (Tox21).
Results filed as inconclusive are left out. Activity calls are given as the source filed them. Unless noted, the call rests on the fitted dose curve; in most records, active means well fitted curve in the direction sought with a large enough effect in the repeat runs; inconclusive means weak or mixed curves; inactive means no such curve, though single readings can be large; an effect the other way counts as inactive or inconclusive. Starred links: 1 amine or outer side, 2 acyl side, 3 side chain; linkers in the order of their positions; H or OH if unused. Positions of bridges follow the written chain, without caps; N, C: chain ends. Non-standard residues stand in square brackets, D forms with d. Residues, ends and D or L forms follow the SMILES beside them. *: point of attachment. X5 = NC1=N[C@@H]([C@H](N[*:1])C(=O)[*:2])C[C@H](O)N1; ΔAla(Z-3-ureido) = NC(=O)N/C=C(\N)C(=O)O; β3hOrn = NCCC[C@H](N)CC(=O)*; Dap = NC[C@H](N)C(=O)O

How the values were obtained:
[1] = qHTS assay for small molecule agonists of the p53 signaling pathway (AID 651631; calls by dose curve; further: nearly all actives have a fitted effect of over 15% in size; further: potency means the concentration at half of the fitted maximal effect)
In short: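 Testing took place in human colorectal HCT-116 cells with stable p53RE-driven beta-lactamase. After 16 h of compound exposure at 37 °C, a FRET substrate was added and fluorescence recorded 2 h later.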

[2] = qHTS assay for small molecules that induce genotoxicity in human embryonic kidney cells expressing luciferase-tagged ATAD5 (AID 651632); further: nearly all actives have a fitted effect of over 15% in size
In short: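 Reporter cells (HEK293T) express luciferase-tagged ATAD5, a protein that accumulates after DNA damage. Treat 16 hr at 37C/5% CO2, add Amplite, wait 30 min at RT, and read luminescence.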

[3] = qHTS assay for small molecule agonists of the p53 signaling pathway - cell viability (AID 651633; calls by dose curve; further: nearly all actives have a fitted effect of over 30% in size)
In short: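 p53RE-bla cells, seeded at 4,000 per well and rested 5 h at 37 C/5% CO2, received compounds in DMSO for 16 h at 37 C. CellTiter-Glo was then added, and luminescence was read after 30 min at room temperature to gauge cytotoxicity.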

[4] = qHTS assay for small molecules that induce genotoxicity in human embryonic kidney cells expressing luciferase-tagged ATAD5 - cell viability (AID 651634; calls by dose curve; further: nearly all actives have a fitted effect of over 25% in size)
In short: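 Seeding of 2,000 HEK293T ATAD5-luciferase cells per well preceded pin-tool compound transfer. Plates sat 15.5 hr at 37C under 5% CO2, then fluorescence was read after 30 min with CellTiter-Fluor.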

[5] = qHTS assay for small molecule disruptors of the mitochondrial membrane potential - cell viability (AID 720634; calls by dose curve;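 further: human HepG2 liver cancer cells; nearly all actives have a fitted effect of over 20% in size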)
In short: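 Measuring cytotoxicity alongside mitochondrial potential, the screen quantified ATP by luminescence in HepG2 cells after 1 hr compound incubation and a 30 min room-temperature CellTiter-Glo step.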

[6] = qHTS assay for small molecule disruptors of the mitochondrial membrane potential (AID 720635); further: potency means the concentration at half of the fitted maximal effect
In short: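 HepG2 cells (2,000/well) attached overnight at 37C, then took compound for 1 hr at 37C, 5% CO2. Mito-MPS dye was added for 30 min; fluorescence was read at 490/535 nm (monomers) and 540/590 nm (aggregates).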

[7] = qHTS assay to test for compound auto fluorescence at 590 nm (red) in HepG2 cells (AID 720674)
In short: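 Intrinsic compound fluorescence in the red window (Ex/Em 540/590 nm) is measured in attached HepG2 cells exposed for 1 hr, DMSO vehicle as baseline, benchmarked to Rose Bengal sodium.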

[8] = qHTS assay to test for compound auto fluorescence at 535 nm (green) in HepG2 cells (AID 720675)
[9] = qHTS assay to test for compound auto fluorescence at 460 nm (blue) in HEK293 cells (AID 720678)
In short: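 Cells were seeded and left to adhere for 4-5 hr at 37C. Compounds were then pin-transferred. After an overnight incubation at 37C under 5% CO2, intrinsic fluorescence at 405/460 nm was measured and referenced to triamterene.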

[10] = qHTS assay to test for compound auto fluorescence at 590 nm (red) in HEK293 cells (AID 720679)
In short: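 Each well held 2,000 HEK293 cells in medium containing 10% dialyzed FBS. Following 4-5 hr attachment at 37C, 23 nL test compound or DMSO was added; plates sat overnight, and red fluorescence (540/590nm) was recorded.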

[11] = qHTS assay to test for compound auto fluorescence at 535 nm (green) in HEK293 cells (AID 720680)
[12] = qHTS assay to test for compound auto fluorescence at 460 nm (blue) in HEK293 cell free culture (AID 720681)
In short: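 Test compounds were pinned into cell-free culture medium (DMEM with 10% FBS) and fluorescence was read directly at Ex/Em 405/460 nm. Signals were expressed as fluorescence equivalents of triamterene, with DMSO vehicle as control.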

[13] = qHTS assay to test for compound auto fluorescence at 535 nm (green) in HEK293 cell free culture (AID 720682)
In short: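 DMEM + 10% FBS, cell-free; cpd or DMSO pinned in; Ex485/Em535 read; output as fluorescein-equivalent signal.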

[14] = qHTS assay to test for compound auto fluorescence at 590 nm (red) in HEK293 cell free culture (AID 720683)
In short: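 Tox21 10K library compounds were pinned into cell-free DMEM with 10% FBS and fluorescence was read at excitation 540 nm. Activity is expressed as Rose Bengal sodium equivalency.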

[15] = qHTS assay to test for compound auto fluorescence at 590 nm (red) in HepG2 cell free culture (AID 720684)
In short: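 Red fluorescence (540 nm excitation, 590 nm emission) was measured after compound transfer into cell-free MEM supplemented with 10% FBS. Values are equivalencies against Rose Bengal sodium.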

[16] = qHTS assay to test for compound auto fluorescence at 460 nm (blue) in HepG2 cell free culture (AID 720685)
In short: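 Compound (23 nL) or DMSO pinned into cell-free MEM with 10% FBS; blue fluorescence read at 405/460 nm excitation/emission, expressed as auto-fluorescence equivalency to triamterene.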

[17] = qHTS assay to test for compound auto fluorescence at 535 nm (green) in HepG2 cell free culture (AID 720686)
[18] = qHTS assay to test for compound auto fluorescence at 460 nm (blue) in HepG2 cells (AID 720687)
In short: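 Cells (2,000/well in MEM with 10% FBS) attached overnight at 37 C, then were exposed to compound or DMSO for 1 hr at 37 C, 5% CO2. Fluorescence read at Ex/Em 405/460 nm, expressed as triamterene-equivalent signal.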

[19] = target: Glucocorticoid receptor (Homo sapiens) (UniProt P04150); assay: qHTS assay to identify small molecule agonists of the glucocorticoid receptor (GR) signaling pathway (AID 720691; active means well fitted activation curve with a large enough effect in the signal ratio in the repeat runs, not every such curve was filed as active; the % refers to the signal ratio); conditions: GR-bla HeLa, beta-lactamase reporter ratio, 18 h; activation: at 62.4 µM (top of the series)
In short: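 Reporter read-out: fluorescence intensity following 2 h room-temperature LiveBLAzer B/G FRET substrate loading. Prior step: GR-bla HeLa cells held 4 h, then treated 18 h at 37 C.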

[20] = target: Glucocorticoid receptor (Homo sapiens) (UniProt P04150); assay: qHTS assay to identify small molecule antagonists of the glucocorticoid receptor (GR) signaling pathway (AID 720692; active means well fitted inhibition curve with a large enough effect in the signal ratio in the repeat runs, not every such curve was filed as active; the % refers to the signal ratio)
In short: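 Dexamethasone (5 nM final) stimulated a stably integrated GRE-beta-lactamase reporter in HeLa cells during 18 h co-incubation with compounds; signal was quantified as fluorescence intensity of B/G FRET substrate after 2 h.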

Measured: Potency

Sequence of Glucocorticoid receptor (Homo sapiens) (P04150 whole entry, looked up): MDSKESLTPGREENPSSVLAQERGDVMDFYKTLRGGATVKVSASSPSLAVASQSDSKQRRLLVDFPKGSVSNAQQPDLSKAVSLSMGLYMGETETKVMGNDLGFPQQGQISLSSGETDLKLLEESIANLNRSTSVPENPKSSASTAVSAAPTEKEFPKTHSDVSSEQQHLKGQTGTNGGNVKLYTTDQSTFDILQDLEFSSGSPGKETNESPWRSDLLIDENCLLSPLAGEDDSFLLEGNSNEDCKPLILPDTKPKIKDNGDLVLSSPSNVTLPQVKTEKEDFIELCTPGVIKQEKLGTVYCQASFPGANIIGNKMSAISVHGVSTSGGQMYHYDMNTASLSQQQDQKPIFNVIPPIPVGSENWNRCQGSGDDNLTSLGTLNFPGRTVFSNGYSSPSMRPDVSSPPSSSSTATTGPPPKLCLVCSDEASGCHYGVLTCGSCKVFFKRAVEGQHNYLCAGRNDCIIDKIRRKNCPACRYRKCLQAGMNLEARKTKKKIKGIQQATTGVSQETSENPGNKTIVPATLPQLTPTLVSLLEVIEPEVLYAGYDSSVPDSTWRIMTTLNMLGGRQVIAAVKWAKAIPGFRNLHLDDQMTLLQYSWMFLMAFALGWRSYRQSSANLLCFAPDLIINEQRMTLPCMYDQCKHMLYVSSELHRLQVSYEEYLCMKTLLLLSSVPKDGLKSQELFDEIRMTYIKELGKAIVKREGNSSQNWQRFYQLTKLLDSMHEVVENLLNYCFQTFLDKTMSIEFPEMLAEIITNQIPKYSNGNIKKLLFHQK

CCCCCCCCCCCCCCCCCC(=O)OCCO
inactive: all assays above

O=C(OCCO)c1ccccc1O
not listed: [20]
inactive: all other assays above

O.O=C([O-])CC([S-])C(=O)[O-].[Au+].[Na+].[Na+] (stereo not given)
inactive: all assays above

OC[C@@H](O)C(O)[C@H](O)CO
not listed: [20]
inactive: all other assays above

C[C@@H]1C/C=C/C=C/C=C/C=C/[C@H](O[C@@H]2O[C@H](C)[C@@H](O)[C@H](N)[C@@H]2O)C[C@@H]2O[C@](O)(C[C@@H](O)C[C@H]3O[C@@H]3/C=C/C(=O)O1)C[C@H](O)[C@H]2C(=O)O
inactive: all assays above

O=C(CCCN1CCC(C(=O)c2ccc(F)cc2)CC1)c1ccc(F)cc1
not listed: [19] | [20]
inactive: all other assays above

C=C1/C(=C\C=C2/CCC[C@]3(C)[C@@H]([C@H](C)OCCC(C)(C)O)CC[C@@H]23)C[C@@H](O)C[C@@H]1O
active: [1] 11.9 µM
not listed: [19] | [20]
inactive: all other assays above

CN1CC(O)c2cc(N=NC(N)=O)c(O)cc21 (stereo not given)
inactive: all assays above

CCC(CN)CC(C)CCNCC(O)CNCC(C)CC(CC)CN (stereo not given)
inactive: all assays above

NCCC[C@H](N)CC(=O)N[C@H]1CNC(=O)[C@H]([C@H]2C[C@H](O)NC(N)=N2)NC(=O)/C(=C/NC(N)=O)NC(=O)[C@H](CO)NC(=O)[C@H](CO)NC1=O (β3hOrn-[Dap]SS[ΔAla(Z-3-ureido)][X5]; lactam 1-C)
not listed: [19] | [20]
inactive: all other assays above

CC(CN(C)C)CN1c2ccccc2S(=O)(=O)c2ccccc21 (stereo not given)
not listed: [19] | [20]
inactive: all other assays above

c1cnc2cc3c(cc2n1)[C@@H]1CNC[C@H]3C1
not listed: [18] | [19] | [20]
inactive: all other assays above

O=P(O)(O)C(Sc1ccc(Cl)cc1)P(=O)(O)O
inactive: all assays above

O=C(/C=C/c1cccc(F)c1)NC1CC1
not listed: [20]
inactive: all other assays above

O=C1O[C@H]2[C@H](O)[C@@H]1OC(O)[C@H]2O (stereo not given in full)
inactive: all assays above

CCNC(=O)[C@@H]1CCCN1C(=O)[C@H](CCCN=C(N)N)NC(=O)[C@H](CC(C)C)NC(=O)[C@@H](CC(C)C)NC(=O)[C@H](Cc1ccc(O)cc1)NC(=O)[C@H](CO)NC(=O)[C@H](Cc1c[nH]c2ccccc12)NC(=O)[C@H](Cc1cnc[nH]1)NC(=O)[C@@H]1CCC(=O)N1
inactive: all assays above

COC(=O)[C@H]1[C@H]2C[C@@H]3c4[nH]c5cc(OC)ccc5c4CCN3C[C@H]2C[C@@H](OC(=O)/C=C/c2cc(OC)c(OC)c(OC)c2)[C@@H]1OC
not listed: [20]
inactive: all other assays above

CN1C(=O)CN2CCc3ccccc3C2c2cc(Cl)ccc21 (stereo not given)
active: [1] 29.8 µM
not listed: [20]
inactive: all other assays above

CN(C(=O)CO)c1c(I)c(C(=O)NCC(O)CO)c(I)c(C(=O)NCC(O)CO)c1I (stereo not given)
inactive: all assays above

CC(C)(C)CC(=O)OCC(=O)[C@@]12OC(C)(C)O[C@@H]1C[C@H]1[C@@H]3CCC4=CC(=O)C=C[C@]4(C)[C@@]3(F)[C@@H](O)C[C@@]12C
active: [6] 13.3 µM
not listed: [19] | [20]
inactive: all other assays above

O=P(O)(O)C(O)(Cc1cnc2ccccn12)P(=O)(O)O
inactive: all assays above

COc1ccc(CCNCC(O)COc2cccc(C)c2)cc1OC (stereo not given)
inactive: all assays above

C=C[C@]1(C)C[C@@H](OC(=O)CO)[C@]2(C)[C@H](C)CC[C@]3(CCC(=O)[C@H]32)[C@@H](C)[C@@H]1O
inactive: all assays above

COC1=C(C(=O)O)N2C(=O)[C@@H](NC(=O)[C@H](N)C3=CCC=CC3)[C@H]2SC1
not listed: [20]
inactive: all other assays above

CCOC(=O)[C@H](CCc1ccccc1)N[C@@H](C)C(=O)N1CC2(C[C@H]1C(=O)O)SCCS2
not listed: [20]
inactive: all other assays above
